The supplement of paper PMC6853941
Unmarked numbers belong to inactive results.

tested on: MCF10A; assay: perturbation Mahalanobis distance of morphological profile vs DMSO controls (Mahalanobis distance (SD units)); higher = stronger morphological change, active = 7 or more; settings: screen batch: Batch1_Mahalanobis_Distance; 72 h
Method: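 MCF10A cells were seeded onto drugs dispensed acoustically into 384-well plates, using one dose per drug chosen from its human peak plasma concentration, and incubated for 72 h at 37 °C. Cells were stained for DNA, tubulin and mitochondria and imaged; 78 CellProfiler features were extracted, plate-normalised and compared with DMSO wells.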

First: CN1C[C@H](C(=O)N[C@]2(C)O[C@@]3(O)[C@@H]4CCCN4C(=O)[C@H](Cc4ccccc4)N3C2=O)C[C@@H]2c3cccc4[nH]cc(c34)C[C@H]21 [Dihydroergotamine] (74 µM)
Second: CC[C@@H](CO)NC(=O)[C@@H]1C=C2c3cccc4[nH]cc(c34)C[C@H]2N(C)C1 [Methylergonovine] (44 µM)
The “perturbation Mahalanobis distance” value of the first is higher: 2.63 for the first, 2.29 for the second.

Going from `NC(=O)CS(=O)C(c1ccccc1)c1ccccc1` (stereo not drawn) [Armodafinil] (27.1 µM) to `NCC(CC(=O)O)c1ccc(Cl)cc1` (stereo not drawn) [Baclofen] (4.7 µM), the “perturbation Mahalanobis distance” value falls from 3.56 to 1.93.

Going from `CCN(C(C)=O)c1cccc(-c2ccnc3c(C#N)cnn23)c1` [Zaleplon] (1.6 µM) to `Cc1cccc([C@H](C)c2cnc[nH]2)c1C` [Dexmedetomidine] (42 µM), the “perturbation Mahalanobis distance” value rises from 2.43 to 2.48.

Compared with `CCC(C)C(C)(COC(N)=O)COC(N)=O` (stereo not drawn) [Mebutamate] (144.2 µM), `COC[C@@H](NC(C)=O)C(=O)NCc1ccccc1` [Lacosamide] (49.9 µM) is higher in “perturbation Mahalanobis distance” value: 2.17 for the first, 3.59 for the second.

Compared with `NC1CC1c1ccccc1` (stereo not drawn) [Tranylcypromine] (7.5 µM), `CN(C)C(=O)Oc1ccc[n+](C)c1` [Pyridostigmine  Bromide] (5.5 µM) is higher in “perturbation Mahalanobis distance” value: 2.27 for the first, 2.83 for the second.

Going from `COc1cc2c(cc1OC)C1CC(=O)C(CC(C)C)CN1CC2` (stereo not drawn) [Tetrabenazine] (10 µM) to `O=C1CC[C@@]2(O)[C@H]3Cc4ccc(O)c5c4[C@@]2(CCN3CC2CC2)[C@H]1O5` [Naltrexone] (0.44 µM), the “perturbation Mahalanobis distance” value falls from 4.2 to 3.73.

Compared with `C[C@]12CC[C@H]3[C@@H](CC[C@@]45O[C@@H]4C(O)=C(C#N)C[C@]35C)[C@@H]1CC[C@@H]2O` [Trilostane] (308.7 µM), `C[C@]12CC[C@H]3[C@@H](CCC4=CC(=O)CC[C@@]43C)[C@@H]1CC[C@@H]2O` [Testosterone] (0.17 µM) is lower in “perturbation Mahalanobis distance” value: 3.36 for the first, 3.32 for the second.

First: CC(C)(O)C(=O)Nc1ccc([N+](=O)[O-])c(C(F)(F)F)c1 [Hydroxyflutamide] (27.1 µM)
Second: O=[N+]([O-])O[C@H]1CO[C@H]2[C@@H]1OC[C@H]2O[N+](=O)[O-] [Isosorbide Dinitrate] (0.13 µM)
The “perturbation Mahalanobis distance” value of the first is higher: 5.03 for the first, 2.18 for the second.

First: O=C(O)CCCc1ccc(N(CCCl)CCCl)cc1 [Chlorambucil] (8.1 µM)
Second: NCC1(CC(=O)O)CCCCC1 [Gabapentin] (122.6 µM)
The “perturbation Mahalanobis distance” value of the first is higher: 2.75 for the first, 2.06 for the second.

With `C[C@]12Cc3cn[nH]c3C[C@@H]1CC[C@@H]1[C@@H]2CC[C@@]2(C)[C@H]1CC[C@]2(C)O` [Stanozolol] (62.7 µM) the “perturbation Mahalanobis distance” value was 2.14.

same assay, conditions: screen batch: Batch2_Mahalanobis_Distance; 72 h

First: CN1C[C@H](C(=O)N[C@]2(C)O[C@@]3(O)[C@@H]4CCCN4C(=O)[C@H](Cc4ccccc4)N3C2=O)C[C@@H]2c3cccc4[nH]cc(c34)C[C@H]21 [Dihydroergotamine] (74 µM)
Second: CC[C@@H](CO)NC(=O)[C@@H]1C=C2c3cccc4[nH]cc(c34)C[C@H]2N(C)C1 [Methylergonovine] (44 µM)
The “perturbation Mahalanobis distance” value of the first is higher: 3.4 for the first, 3.37 for the second.

First: NC(=O)CS(=O)C(c1ccccc1)c1ccccc1 (stereo not drawn) [Armodafinil] (27.1 µM)
Second: NCC(CC(=O)O)c1ccc(Cl)cc1 (stereo not drawn) [Baclofen] (4.7 µM)
The “perturbation Mahalanobis distance” value of the first is higher: 2.45 for the first, 1.48 for the second.

First: CCN(C(C)=O)c1cccc(-c2ccnc3c(C#N)cnn23)c1 [Zaleplon] (1.6 µM)
Second: Cc1cccc([C@H](C)c2cnc[nH]2)c1C [Dexmedetomidine] (42 µM)
The “perturbation Mahalanobis distance” value of the first is higher: 3.38 for the first, 2.42 for the second.

First: CCC(C)C(C)(COC(N)=O)COC(N)=O (stereo not drawn) [Mebutamate] (144.2 µM)
Second: COC[C@@H](NC(C)=O)C(=O)NCc1ccccc1 [Lacosamide] (49.9 µM)
The “perturbation Mahalanobis distance” value of the first is higher: 3.78 for the first, 2.67 for the second.

First: NC1CC1c1ccccc1 (stereo not drawn) [Tranylcypromine] (7.5 µM)
Second: CN(C)C(=O)Oc1ccc[n+](C)c1 [Pyridostigmine  Bromide] (5.5 µM)
The “perturbation Mahalanobis distance” value of the first is higher: 3.55 for the first, 2.49 for the second.

Going from `COc1cc2c(cc1OC)C1CC(=O)C(CC(C)C)CN1CC2` (stereo not drawn) [Tetrabenazine] (10 µM) to `O=C1CC[C@@]2(O)[C@H]3Cc4ccc(O)c5c4[C@@]2(CCN3CC2CC2)[C@H]1O5` [Naltrexone] (0.44 µM), the “perturbation Mahalanobis distance” value falls from 3.85 to 3.37.

Going from `C[C@]12CC[C@H]3[C@@H](CC[C@@]45O[C@@H]4C(O)=C(C#N)C[C@]35C)[C@@H]1CC[C@@H]2O` [Trilostane] (308.7 µM) to `C[C@]12CC[C@H]3[C@@H](CCC4=CC(=O)CC[C@@]43C)[C@@H]1CC[C@@H]2O` [Testosterone] (0.17 µM), the “perturbation Mahalanobis distance” value rises from 2.45 to 3.14.

First: CC(C)(O)C(=O)Nc1ccc([N+](=O)[O-])c(C(F)(F)F)c1 [Hydroxyflutamide] (27.1 µM)
Second: O=[N+]([O-])O[C@H]1CO[C@H]2[C@@H]1OC[C@H]2O[N+](=O)[O-] [Isosorbide Dinitrate] (0.13 µM)
The “perturbation Mahalanobis distance” value of the first is higher: 4.63 for the first, 2.62 for the second.

Going from `C[C@]12Cc3cn[nH]c3C[C@@H]1CC[C@@H]1[C@@H]2CC[C@@]2(C)[C@H]1CC[C@]2(C)O` [Stanozolol] (62.7 µM) to `NCC1(CC(=O)O)CCCCC1` [Gabapentin] (122.6 µM), the “perturbation Mahalanobis distance” value falls from 3.12 to 2.79.

`O=C(O)CCCc1ccc(N(CCCl)CCCl)cc1` [Chlorambucil] (8.1 µM) was tested, and the “perturbation Mahalanobis distance” value was 8.46 (active).
